This is a sample that favours compounds with a hit; in the whole collection about 0.92% have one here.
LAP4-GFP MLPCN – modulators of LAP4-GFP expression in yeast, primary screen, S. cerevisiae, multiplex flow cytometry, MLPCN library; 3 h; median GFP as percent of DMSO wells; GFP response vs DMSO, % at 10 µM; 0.34% of 320,000 active; AID 2023, 2009;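 active means GFP response vs DMSO above a set limit, about the screen mean plus 3 SD, cut at about 150% in these data; inconclusive means under 70 cell events counted for the yeast strain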
MEP2-GFP yeast – modulators of MEP2-GFP levels in yeast, primary screen, S. cerevisiae, multiplex flow cytometry, MLPCN library | AID 2016, 2009 | S. cerevisiae MEP2-GFP strain, 3 h; 100% = DMSO control level | 0.51% of 330,000 active | GFP response vs DMSO, % at 10 µM;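 active means GFP response versus DMSO above a set limit, roughly screen mean plus 3 SD, cut at about 180% in these data; inconclusive means fewer than 70 cells counted for a yeast strain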;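 further: median GFP fluorescence of the barcode-gated MEP2-GFP cells per well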
RPL19A-GFP yeast – RPL19A-GFP expression modulators in yeast, primary screen, cell-based, S. cerevisiae, multiplex flow cytometry, MLPCN. S. cerevisiae RPL19A-GFP strain, 3 h; hits give low values. percent response vs DMSO, % at 10 µM. 0.3% of 330,000 active. AID 2025, 2009;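 active means percent response vs DMSO below 50%; inconclusive means fewer than 70 events counted for the yeast strain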;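 further: median channel GFP fluorescence of the barcoded RPL19A-GFP strain; ratio of sample median GFP to plate DMSO average so 100% = DMSO; lower means less RPL19A-GFP as with rapamycin TOR inhibition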
CIT2 TOR yeast – modulators of CIT2-GFP expression in yeast, primary screen, S. cerevisiae, GFP fusion, multiplex flow cytometry, MLPCN library; GFP response vs DMSO, % at 10 µM; S. cerevisiae CIT2-GFP strain, 3 h; 100 means same as DMSO wells; 0.065% of 320,000 active;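 active means GFP response relative to DMSO above a set limit, near the screen mean plus 3 SD, cut at about 150% in these data; inconclusive means Fewer than 70 cells measured for a yeast strain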;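 further: ratio of well median GFP fluorescence to mean of DMSO wells on the plate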
AGP1 TOR yeast – modulators of AGP1-GFP expression in yeast TOR pathway, primary screen, cell-based, multiplex flow cytometry, S. cerevisiae, MLPCN library; 3 h; GFP as percent of DMSO wells; GFP response vs DMSO, % at 10 µM; 0.02% of 320,000 active;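 active means GFP response relative to DMSO above a set limit, near screen average plus 3 SD, cut at about 150% in these data; inconclusive means fewer than 70 cells counted for the yeast strain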;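 further: median GFP channel fluorescence of the gated AGP1 strain per well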
s288c autofluor – compound autofluorescence in yeast s288c, dose response, artefact control for yeast TOR pathway GFP screen, s288c strain; shares compounds with LAP4-GFP MLPCN; S. cerevisiae s288c, 520 nm autofluorescence, flow cytometry, 3 h; hits give high values; zero means same as solvent-only cells; fluorescence change (kMESF span) at 33 µM; 610 tested, under 10 active; AID 2757, 2010;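 active means fluorescence span over the dose series, or activity score, above about 33, limit read from the data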
Active calls of the source: *; [ ] = dose if it differs, or a comment.

What do the screens show for `COC(CNC(=O)CN1CCN(Cc2ccccc2F)C1=O)OC`?
LAP4-GFP MLPCN: 92; MEP2-GFP yeast: 92; RPL19A-GFP yeast: 101; CIT2 TOR yeast: 92; AGP1 TOR yeast: 95

How did Cc1cccc(OCCN2CSC(=S)N(C)C2)c1 do in these assays?
LAP4-GFP MLPCN: 160*; MEP2-GFP yeast: 99; RPL19A-GFP yeast: 84; CIT2 TOR yeast: 83; AGP1 TOR yeast: 103; s288c autofluor: 0.3

Results for Cc1ccccc1C(=O)NNC(=S)NC(=O)c1ccc(Cl)cc1Cl ?
LAP4-GFP MLPCN: 182*; MEP2-GFP yeast: 108; RPL19A-GFP yeast: 91; CIT2 TOR yeast: 104; AGP1 TOR yeast: 104; s288c autofluor: 0.4

How did O=C(Nc1ccc(NC(=O)c2cc3ccccc3o2)cc1)c1ccco1 do in these assays?
LAP4-GFP MLPCN: 93; MEP2-GFP yeast: 105; RPL19A-GFP yeast: 106; CIT2 TOR yeast: 101; AGP1 TOR yeast: 98; s288c autofluor: 0.3

How did O=C(/C=C/c1cc(Br)ccc1O)c1ccco1 do in these assays?
LAP4-GFP MLPCN: 196*; MEP2-GFP yeast: 87; RPL19A-GFP yeast: 77; CIT2 TOR yeast: 70; AGP1 TOR yeast: 88; s288c autofluor: -0.1

How did O=[N+]([O-])c1ccc(Sc2nc3ccccc3o2)c([N+](=O)[O-])c1 do in these assays?
LAP4-GFP MLPCN: 165*; MEP2-GFP yeast: 98; RPL19A-GFP yeast: 102; CIT2 TOR yeast: 107; AGP1 TOR yeast: 98; s288c autofluor: 0.51

What do the screens show for `CCOc1ccc(Br)cc1S(=O)(=O)NC1CCCC1`?
LAP4-GFP MLPCN: 104; MEP2-GFP yeast: 96; RPL19A-GFP yeast: 97; CIT2 TOR yeast: 91; AGP1 TOR yeast: 102

How did Cc1cc(Nc2ccccc2)nc(NCc2ccccc2)n1 do in these assays?
LAP4-GFP MLPCN: 92; MEP2-GFP yeast: 107; RPL19A-GFP yeast: 102; CIT2 TOR yeast: 112; AGP1 TOR yeast: 98

How did C/C(=N\NC(=O)c1ccncc1)c1cc2ccccc2oc1=O do in these assays?
LAP4-GFP MLPCN: 93; MEP2-GFP yeast: 100; RPL19A-GFP yeast: 97; CIT2 TOR yeast: 96; AGP1 TOR yeast: 94

What do the screens show for `COc1cccc(N=Cc2nc(-c3ccccc3)oc2OC(C)=O)c1`?
MEP2-GFP yeast: 89; RPL19A-GFP yeast: 99; s288c autofluor: -0.2

What do the screens show for `Cc1ccc(C(=O)Oc2oc(-c3ccco3)nc2C=Nc2ccc(Cl)cc2)cc1`?
LAP4-GFP MLPCN: 223*; MEP2-GFP yeast: 96; RPL19A-GFP yeast: 100; CIT2 TOR yeast: 93; AGP1 TOR yeast: 75; s288c autofluor: 0.2

Results for N=c1c(C(=O)NC2CCCC2)cc2c(=O)n3ccccc3nc2n1Cc1ccccc1 ?
LAP4-GFP MLPCN: 101; MEP2-GFP yeast: 110; RPL19A-GFP yeast: 105; CIT2 TOR yeast: 102; AGP1 TOR yeast: 101
